The list is not random: actives were taken first. Their share in the collection is about 7.4%.
NPR1 antag = human Npr1 receptor antagonism | P16066 | HEK293 hNpr1 GloSensor cGMP, ANP-stimulated luminescence | Potency, µM (highest dose often 46.3 µM), for the others: at the highest dose activity change, negative = inhibition, usual class: inhibitors | 76,000 compounds, 1.6% hits | AID 1347048; calls by dose curve; also: nearly all actives have a fitted effect of over 60% in size
Target sequence (P16066 whole entry, looked up): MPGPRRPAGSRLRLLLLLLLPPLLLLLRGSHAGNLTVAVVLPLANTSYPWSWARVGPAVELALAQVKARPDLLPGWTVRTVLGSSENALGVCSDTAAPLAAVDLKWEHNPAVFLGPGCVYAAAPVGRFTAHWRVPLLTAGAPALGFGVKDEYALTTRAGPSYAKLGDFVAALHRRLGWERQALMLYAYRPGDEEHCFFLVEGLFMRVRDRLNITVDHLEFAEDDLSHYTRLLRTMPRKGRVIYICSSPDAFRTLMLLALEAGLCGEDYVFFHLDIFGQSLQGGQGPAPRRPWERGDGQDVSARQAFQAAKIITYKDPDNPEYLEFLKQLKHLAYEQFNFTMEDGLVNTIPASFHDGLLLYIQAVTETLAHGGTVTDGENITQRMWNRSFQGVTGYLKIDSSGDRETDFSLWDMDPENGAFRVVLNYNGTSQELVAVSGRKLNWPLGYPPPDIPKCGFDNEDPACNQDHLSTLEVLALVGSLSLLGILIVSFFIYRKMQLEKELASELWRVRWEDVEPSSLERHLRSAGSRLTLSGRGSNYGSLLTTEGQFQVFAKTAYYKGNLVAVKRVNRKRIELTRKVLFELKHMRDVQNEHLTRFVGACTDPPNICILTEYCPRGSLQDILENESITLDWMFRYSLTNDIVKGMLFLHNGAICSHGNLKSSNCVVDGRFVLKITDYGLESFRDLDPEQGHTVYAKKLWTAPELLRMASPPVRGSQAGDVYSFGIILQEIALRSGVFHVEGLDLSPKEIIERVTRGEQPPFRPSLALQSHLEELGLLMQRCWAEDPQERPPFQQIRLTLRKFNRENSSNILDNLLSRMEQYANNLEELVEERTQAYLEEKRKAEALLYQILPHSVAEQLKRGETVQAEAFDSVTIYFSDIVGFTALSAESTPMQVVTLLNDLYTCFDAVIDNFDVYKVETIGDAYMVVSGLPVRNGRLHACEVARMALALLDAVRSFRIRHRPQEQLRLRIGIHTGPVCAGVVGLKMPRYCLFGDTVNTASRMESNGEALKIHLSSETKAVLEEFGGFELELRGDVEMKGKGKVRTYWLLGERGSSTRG
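HEK293 cells stably expressing human Npr1 and cGMP GloSensor pGS-40F, loaded 2 h with 2% GloSensor reagent, given compound 30 min at room temperature. Luminescence read before and 20 min after 0.1 nM hNppA.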
3T3 cytotox = NIH 3T3 cell cytotoxicity. 94,000 compounds, 4.3% hits. NIH 3T3 viability, CellTiter-Glo ATP luminescence, 48-72 h. Potency, µM (series often up to 96.7 µM), inactives show at the highest dose activity change, negative = cytotoxicity, actives largely listed as inhibitors; also: nearly all actives have a fitted effect of over 55% in size
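Mouse fibroblast NIH 3T3 cells, 400 per well, received compound via pintool and were incubated for 48 or 72 hr prior to CellTiter-Glo ATP luminescence measurement.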
SNCA expr inhib = inhibitors of alpha-synuclein (SNCA) gene expression. HEK-293 SNCA-luciferase knock-in, luminescence, 24 h. Potency, µM (highest dose often 57.2 µM), for inactives: top-dose activity change, negative = inhibition, hits mostly inhibitors. 140,000 compounds, 0.17% hits. AID 1671194;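 also: plate controls were DMSO cells for no effect and cell-free wells for full effect; nearly all actives have a fitted effect of over 45% in size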
HEK293 viab = reduces viability of HEK-293 SNCA reporter cells; 150,000 compounds, 0.12% hits; HEK-293-SNCA-luc viability, GF-AFC fluorescence, 24 h; Potency, µM (titrated, usually from 57.1 µM), for inactives: at the top dose activity change, negative = cytotoxicity, actives largely listed as cytotoxic; AID 1671193;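 also: 0% = DMSO-treated cells and -100% = medium-only wells without cells; nearly all actives have a fitted effect of over 30% in size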
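HEK-293-SNCA-luc cells (1500/well) plated 24 h, then exposed 24 h to a dilution series; GF-AFC added 30 min at 37C, fluorescence 405/540 nm; normalised to medium-only and DMSO wells, Hill fit.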
FLuc inh = blocks purified firefly luciferase enzyme activity; P08659; purified P. pyralis luciferase, luminescence, biochemical; Potency, µM (doses to about 115 µM), hits mostly inhibitors; 76,000 compounds, 2.5% hits; AID 1347043; also: nearly all actives have a fitted effect of over 65% in size
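Purified P. pyralis luciferase (10nM final) in 50mM Tris acetate pH 7.5, 10mM Mg acetate, 0.01% Tween-20, 0.05% BSA with 10uM D-luciferin and 10uM ATP. Compounds titrated qHTS. Luminescence imaged on CCD.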
HEK cytotox = cytotoxic compounds in HEK 293 cells; HEK 293 viability, ATP luminescence (CellTiter-Glo), 48-72 h; Potency, µM (series often up to 115 µM), for the others: top-dose activity change, negative = cytotoxicity, actives largely listed as inhibitors; 94,000 compounds, 6.6% hits; AID 1345083; also: nearly all actives have a fitted effect of over 60% in size
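Luminescence from cellular ATP, measured with CellTiter-Glo, indicates HEK 293 viability. Cells plated at 250 cells/well are treated with compound for 48 or 72 hr at 37 degree Celsius before reagent addition.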
Starred values were filed as active, the others as inactive; i = inactive; ? = inconclusive; · = not tested or not shown; [ ] = dose if it differs, or a comment. Unless noted, calls follow the shape of the dose curve; as a rule, active = well fitted curve in the direction sought with a large enough effect; inconclusive = small, poorly fitted or top-dose-only effect, or another doubt; inactive = no such curve, though single readings can be large; an effect the other way counts as inactive or inconclusive. Unless noted, % is scaled to controls: 0 for no effect and ±100 for the full control effect; potency is read from the fitted curve at half-maximal effect.

SMILES | NPR1 antag | 3T3 cytotox | SNCA expr inhib | HEK293 viab | FLuc inh | HEK cytotox
CCOc1ccccc1NC(=O)C1CCN(c2cnc3nccnc3c2)CC1 | -11% | -32% | -4% | 2% | i | -18%
CN(C)CCN(C)C(=O)c1ccc2c(c1)NC(C)(CCCCc1ccccc1)CO2 (stereo not given) | 0%[70.6 µM] | 32µM* | ? | -9%[87.6 µM] | i | 100µM*
C[S+](=O)([O-])N1CCc2nc(-c3ccccc3)nc(-c3ccc(Cl)cc3)c2C1 | 4% | -16% | 3% | 7% | i | -16%
CCN(CC)C(=O)[C@@H](C)C1CC[C@@]2(C)CC[C@H](NC(=O)COc3ccccc3)[C@@H](C)[C@@H]2[C@H]1O (stereo not given in full) | -3% | ? | ? | -1% | i | -16%
O=C(N[C@H]1[C@H](O)[C@H](O)C[C@@H]1c1ccc(C(F)(F)F)nc1)c1ccc2c(c1)OCCO2 | -2%[70.6 µM] | -22%[174 µM] | 0%[87.6 µM] | -23%[87.6 µM] | i | -8%[172 µM]
CN1C[C@@H](NC(=O)Nc2ccccc2)C[C@H]1c1nc(-c2ccc(F)cc2)no1 | ? | ? | -26%[87.6 µM] | -14%[87.6 µM] | i | 56µM*
CCOc1ccc(NC(=O)CCS(=O)(=O)c2ccc3nc(C)sc3c2)cc1 | · | · | -11% | -8% | · | ·
O=C1CO[C@H]2CCN(Cc3ccncc3Cl)CC[C@@H]2N1c1ccccc1 | -6%[70.6 µM] | 79µM* | -15%[87.6 µM] | -4%[87.6 µM] | i | 45µM*
COc1ccc(-c2cc(N3CCCN(C(=O)c4cccc(F)c4)CC3)n[nH]2)cc1 | -1% | -8% | 8% | -11% | i | ?
N#Cc1ccc(C(=O)NC2CCN(c3cc(-c4ccccc4)[nH]n3)CC2)cc1 | 0% | ? | -19% | 4% | i | ?
CN(C)c1nccnc1OC1CCN(C(=O)c2ccn[nH]2)C1 (stereo not given) | -7% | i | 79% | -1% | 25µM* | 0%
CCn1nccc1C(=O)NCCn1ccn2nc(-c3ccc(C)c(C)c3)cc2c1=O | -2% | -29% | 23% | -29% | 4µM* | 25µM*
COc1ccccc1-c1ccc(CN2CCN(c3cc(Cl)ncn3)C(=O)C2)cc1 | -11%[70.6 µM] | ? | -7% | 2% | i | 45µM*
O=C(NCCCc1ccccc1)c1n[nH]c2c1CN(C(=O)c1ccc(F)cc1F)CC2 | 2% | ? | ? | 8% | i | 79µM*
Cc1nc(CN2CC3(CCN(C)C3)c3cc(C(=O)NCC4CC4)ccc32)cs1 (stereo not given) | 1%[70.6 µM] | ? | 21%[87.6 µM] | 7%[87.6 µM] | i | -37%[172 µM]
COc1cccc(-c2cc(C(=O)NC3CCC3)c3cnn(C)c3n2)c1 | · | ? | · | · | · | 79µM*
CC(=O)NC1(C)CN(Cc2ccc(-c3cccc(C(F)(F)F)c3)nc2)C1 | -3%[70.6 µM] | ? | 81%[87.6 µM] | -2%[87.6 µM] | i | ?
COc1cccc(C(=O)Nc2ccc3c(N4CCOCC4)ncnc3c2)c1 | 4% | -59% | 34% | -22% | ? | -77%
Cc1noc(C)c1-c1cc(-c2cccc(O)c2)cn2cncc12 | -2%[70.6 µM] | 25µM* | 16%[87.6 µM] | -5%[87.6 µM] | i | ?
Cc1ccccc1CC(=O)N1CC(C(=O)NCCc2ccncc2)C2(CCOCC2)C1 (stereo not given) | -2% | i | 9% | 2% | i | i
O=C(Nc1cccc(C(F)(F)F)c1)c1nc2c(o1)CCN(Cc1cccs1)CC2 | ? | ? | 3%[87.6 µM] | 0%[87.6 µM] | 8.9µM* | ?
O=[N+]([O-])c1ccc2c(c1)S(=O)(=O)C=C2 | · | · | 5µM* | ? | · | ·
COc1ccc(-c2nnc(C[C@@H]3C[C@@H](C(C)C)[C@H](CNCc4ccco4)C=C3C)o2)cc1 | ? | ? | -9% | ? | i | 45µM*
